Measurements published in article PMC12864922, “TDP-43 directly inhibits mRNA accumulation in neurites through modulation of mRNA stability”.
In all, about 9,900 sequences were measured (“r (bound/input frequency ratio)”: median about 0.7, highest 2% from about 6.5 on). The sample as a whole holds a higher share of the highest values than the screen did.

B1: ENSMUSG00000029028.198|Lrrc47 (ssRNA)
RNA: GGGAGUUCUACAGUCCGACGAUCGCUUCGAUAUCCGCAUGCUAUGUGUACGCAUCUGUACCAGCACACAGCUGCCAUCCCUCGAGCCACAGUGCCUGGUCCUAAGGACCCAGCAGCUGCACAGAGGACUUGGUGGCCCCGUGCCUUGCCAUCUGGCUGAGAAGAGAACCAGACCCUCAGCCUUCCCCCUCGACACCUUCUCGUUGGUGACCUCUGACCUUAAAGGACCAUUUCUACCUUCUGUAAAAGAACACCUGUUUGGGGUUGCGUGCGGCUUUCAUCCUAAGGCCGUGCGAGAGCCGUUCUCUUGCGGUCGCACUAGUGUGGAAUUCUCGGGUGUCAAGG
B2: ENSMUSG00000029636.117|Wasf3 (ssRNA)
RNA: GGGAGUUCUACAGUCCGACGAUCGCUUCGAUAUCCGCAUGCUAGGAGCCCUGUGGGUACUCAUGUGGAAAGUGCCCACUGACUUUGGCAGAUGGAGUUCACUUUCAUGGCUAGCCCUGAUAGCGUUGGGCACCAGUUAGCCAGGCCAUGUUCAAGCUGCCUAGAGUCUGCAGAGCUUGCAUGGCAGAGCGGCCGCAUCUGGUUCCCUCCUACUCCACCCAGUGGAAAAGAGACCUCCACGUUUUAUUUUCUGGGAUCCCUGCUCCUCUGUUCACCAGGGAGUGAGCACAGGUCAGCACCUCACCUCUUGCGGUCGCACUAGUGUGGAAUUCUCGGGUGUCAAGG
B3: ENSMUSG00000042529.497|Kcnj12 (ssRNA)
RNA: GGGAGUUCUACAGUCCGACGAUCGCUUCGAUAUCCGCAUGCUAGGGCCCCUGCAGCUGGACCAUGUACAGGGCUCCCUGGGGCUUGUCCUCAGGGGCAGAGAAGGACAUGGUGGCAGCAGCACUGAGAACAGGAGCAUGGCCUCUCUCAGACCCCAGGGCAGUCAUUCAGUCUUUUCCAUGGACACUCCCCACCGCUCCACAUACUGCCUCCGCCUCAUUCUUGGGCUCUUCCUGCCUUGCUGUCUUUCCUUCCACACAGAAGCACCAAGCAUCAUCCAUUCCCAUAGGCAAGCCCAGGGCACCUCUUGCGGUCGCACUAGUGUGGAAUUCUCGGGUGUCAAGG
B4: ENSMUSG00000058297.521|Spock2 (ssRNA)
RNA: GGGAGUUCUACAGUCCGACGAUCGCUUCGAUAUCCGCAUGCUAGACCACGUGUGAUGGGUGGGCACAGGUCUGCCUUGCUCCAGCCCCCUCCCUUGGUUUCUGUUGGUACCCAUUUGGCUUUUAUCUGCUUUCUGCUUCACCACUAAGUGCGUAGGUGGGGUCUUUUGAUAUCGGCUCCCCAAAGCCCAAGCCCACAGCCCUAGGAGAGAACCAGGGGCCCAUCUUUGACACCUGGGCCAUCACGAGCCCUCCCGCCUGCAGUUGUCCUAGGGAAAGACCUGGGGGUGCAAAAGGAGAUUCAACUCUUGCGGUCGCACUAGUGUGGAAUUCUCGGGUGUCAAGG
B5: ENSMUSG00000029028.18|Lrrc47 (ssRNA)
RNA: GGGAGUUCUACAGUCCGACGAUCGCUUCGAUAUCCGCAUGCUAGGCUCCUGUAGGUGUGGGUGUGCUGUAGGUGUCUGUGUGGGUGUGGGUGUGCUGUAGGUGUCUGUGUGGGUGUGGGUGUGCUAUAGGUAUCUGUGGGUGUGCUGUAGGUGUCUGUGUGGGUGUGCUGUAGGUGUCUGUGUAGGUGUGGGUGUGCUGUAGGUGUCUGUGUGGGUGUGCUAGGUGUCUGUAUAGGUGUGGGUGUGCUGUAGAUGUCUGUGUAGGUAUGGGUGUGCUGUAGAUCUUUGUAGGUGUAGGUAUGCCUCUUGCGGUCGCACUAGUGUGGAAUUCUCGGGUGUCAAGG
B6: ENSMUSG00000029028.15|Lrrc47 (ssRNA)
RNA: GGGAGUUCUACAGUCCGACGAUCGCUUCGAUAUCCGCAUGCUAGACUGUGGUCCGCUGACAGGCUCCUGUAGGUGUGGGUGUGCUGUAGGUGUCUGUGUGGGUGUGGGUGUGCUGUAGGUGUCUGUGUGGGUGUGGGUGUGCUAUAGGUAUCUGUGGGUGUGCUGUAGGUGUCUGUGUGGGUGUGCUGUAGGUGUCUGUGUAGGUGUGGGUGUGCUGUAGGUGUCUGUGUGGGUGUGCUAGGUGUCUGUAUAGGUGUGGGUGUGCUGUAGAUGUCUGUGUAGGUAUGGGUGUGCUGUAGAUCUCUCUUGCGGUCGCACUAGUGUGGAAUUCUCGGGUGUCAAGG
B7: ENSMUSG00000029028.22|Lrrc47 (ssRNA)
RNA: GGGAGUUCUACAGUCCGACGAUCGCUUCGAUAUCCGCAUGCUAGUAGGUGUCUGUGUGGGUGUGGGUGUGCUGUAGGUGUCUGUGUGGGUGUGGGUGUGCUAUAGGUAUCUGUGGGUGUGCUGUAGGUGUCUGUGUGGGUGUGCUGUAGGUGUCUGUGUAGGUGUGGGUGUGCUGUAGGUGUCUGUGUGGGUGUGCUAGGUGUCUGUAUAGGUGUGGGUGUGCUGUAGAUGUCUGUGUAGGUAUGGGUGUGCUGUAGAUCUUUGUAGGUGUAGGUAUGCUGUAGGUAUCUGGGUGUGGGUAUGCUCUUGCGGUCGCACUAGUGUGGAAUUCUCGGGUGUCAAGG
B8: ENSMUSG00000029028.17|Lrrc47 (ssRNA)
RNA: GGGAGUUCUACAGUCCGACGAUCGCUUCGAUAUCCGCAUGCUACUGACAGGCUCCUGUAGGUGUGGGUGUGCUGUAGGUGUCUGUGUGGGUGUGGGUGUGCUGUAGGUGUCUGUGUGGGUGUGGGUGUGCUAUAGGUAUCUGUGGGUGUGCUGUAGGUGUCUGUGUGGGUGUGCUGUAGGUGUCUGUGUAGGUGUGGGUGUGCUGUAGGUGUCUGUGUGGGUGUGCUAGGUGUCUGUAUAGGUGUGGGUGUGCUGUAGAUGUCUGUGUAGGUAUGGGUGUGCUGUAGAUCUUUGUAGGUGUAGCUCUUGCGGUCGCACUAGUGUGGAAUUCUCGGGUGUCAAGG
B9: ENSMUSG00000029028.14|Lrrc47 (ssRNA)
RNA: GGGAGUUCUACAGUCCGACGAUCGCUUCGAUAUCCGCAUGCUACCACGUGACUGUGGUCCGCUGACAGGCUCCUGUAGGUGUGGGUGUGCUGUAGGUGUCUGUGUGGGUGUGGGUGUGCUGUAGGUGUCUGUGUGGGUGUGGGUGUGCUAUAGGUAUCUGUGGGUGUGCUGUAGGUGUCUGUGUGGGUGUGCUGUAGGUGUCUGUGUAGGUGUGGGUGUGCUGUAGGUGUCUGUGUGGGUGUGCUAGGUGUCUGUAUAGGUGUGGGUGUGCUGUAGAUGUCUGUGUAGGUAUGGGUGUGCUGUCUCUUGCGGUCGCACUAGUGUGGAAUUCUCGGGUGUCAAGG
B10: ENSMUSG00000029028.16|Lrrc47 (ssRNA)
RNA: GGGAGUUCUACAGUCCGACGAUCGCUUCGAUAUCCGCAUGCUAGGUCCGCUGACAGGCUCCUGUAGGUGUGGGUGUGCUGUAGGUGUCUGUGUGGGUGUGGGUGUGCUGUAGGUGUCUGUGUGGGUGUGGGUGUGCUAUAGGUAUCUGUGGGUGUGCUGUAGGUGUCUGUGUGGGUGUGCUGUAGGUGUCUGUGUAGGUGUGGGUGUGCUGUAGGUGUCUGUGUGGGUGUGCUAGGUGUCUGUAUAGGUGUGGGUGUGCUGUAGAUGUCUGUGUAGGUAUGGGUGUGCUGUAGAUCUUUGUAGCUCUUGCGGUCGCACUAGUGUGGAAUUCUCGGGUGUCAAGG
B11: ENSMUSG00000029028.33|Lrrc47 (ssRNA)
RNA: GGGAGUUCUACAGUCCGACGAUCGCUUCGAUAUCCGCAUGCUACUGUGGGUGUGCUGUAGGUGUCUGUGUGGGUGUGCUGUAGGUGUCUGUGUAGGUGUGGGUGUGCUGUAGGUGUCUGUGUGGGUGUGCUAGGUGUCUGUAUAGGUGUGGGUGUGCUGUAGAUGUCUGUGUAGGUAUGGGUGUGCUGUAGAUCUUUGUAGGUGUAGGUAUGCUGUAGGUAUCUGGGUGUGGGUAUGCUGUAGAUGUCUGUGUAGGUGUGGAUAUGCUGUAGGUAUCUGGGUGUGCUGUAGGUGUCUGUGUGGCUCUUGCGGUCGCACUAGUGUGGAAUUCUCGGGUGUCAAGG
B12: ENSMUSG00000029028.27|Lrrc47 (ssRNA)
RNA: GGGAGUUCUACAGUCCGACGAUCGCUUCGAUAUCCGCAUGCUAUAGGUGUCUGUGUGGGUGUGGGUGUGCUAUAGGUAUCUGUGGGUGUGCUGUAGGUGUCUGUGUGGGUGUGCUGUAGGUGUCUGUGUAGGUGUGGGUGUGCUGUAGGUGUCUGUGUGGGUGUGCUAGGUGUCUGUAUAGGUGUGGGUGUGCUGUAGAUGUCUGUGUAGGUAUGGGUGUGCUGUAGAUCUUUGUAGGUGUAGGUAUGCUGUAGGUAUCUGGGUGUGGGUAUGCUGUAGAUGUCUGUGUAGGUGUGGAUAUGCCUCUUGCGGUCGCACUAGUGUGGAAUUCUCGGGUGUCAAGG
B13: ENSMUSG00000029028.23|Lrrc47 (ssRNA)
RNA: GGGAGUUCUACAGUCCGACGAUCGCUUCGAUAUCCGCAUGCUAGUCUGUGUGGGUGUGGGUGUGCUGUAGGUGUCUGUGUGGGUGUGGGUGUGCUAUAGGUAUCUGUGGGUGUGCUGUAGGUGUCUGUGUGGGUGUGCUGUAGGUGUCUGUGUAGGUGUGGGUGUGCUGUAGGUGUCUGUGUGGGUGUGCUAGGUGUCUGUAUAGGUGUGGGUGUGCUGUAGAUGUCUGUGUAGGUAUGGGUGUGCUGUAGAUCUUUGUAGGUGUAGGUAUGCUGUAGGUAUCUGGGUGUGGGUAUGCUGUAGCUCUUGCGGUCGCACUAGUGUGGAAUUCUCGGGUGUCAAGG

molecular target: TDP-43 (Homo sapiens, UniProt Q13148 1-414); assay: RNA Bind-n-Seq with designed 260-mer pool; 25 mM Tris-HCl, 150 mM KCl, 3 mM MgCl2, BSA (printed 500 mg/mL), 20 units/mL SUPERase IN; pH not stated; 500 nM RNA pool, 1 h, 4 C; TDP-43 5, 50, 500 nM; high values mean tight binding; settings: protein: recombinant; tags: SBP (GST cleaved off with PreScission; pGEX-GST-SBP)
Method in brief: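 Streptavidin beads captured recombinant SBP-tagged TDP-43 at 5, 50 or 500 nM, and the beads were incubated for 1 h at 4 °C with 500 nM of an in vitro-transcribed pool of 260-nt 3′ UTR oligos in 25 mM Tris-HCl, 150 mM KCl, 3 mM MgCl2, BSA and SUPERase IN. After washing, bound RNA was eluted with biotin, reverse transcribed, PCR-amplified and sequenced. Binding is reported as R, the mapped-read-normalized abundance of each oligo in the bound sample divided by its abundance in the input. Two independent protein batches served as duplicates.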

TDP-43, sequence (Q13148 whole entry): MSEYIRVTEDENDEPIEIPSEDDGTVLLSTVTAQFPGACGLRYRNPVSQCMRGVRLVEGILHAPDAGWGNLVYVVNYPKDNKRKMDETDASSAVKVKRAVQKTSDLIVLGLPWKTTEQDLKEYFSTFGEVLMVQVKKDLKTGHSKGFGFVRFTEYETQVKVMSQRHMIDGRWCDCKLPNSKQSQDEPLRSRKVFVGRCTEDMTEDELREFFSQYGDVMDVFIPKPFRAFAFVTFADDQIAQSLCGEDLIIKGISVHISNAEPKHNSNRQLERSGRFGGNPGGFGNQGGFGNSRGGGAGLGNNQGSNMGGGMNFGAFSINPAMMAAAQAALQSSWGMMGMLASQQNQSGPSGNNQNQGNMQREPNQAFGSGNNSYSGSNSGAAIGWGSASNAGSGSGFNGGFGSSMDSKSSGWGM

| Binder | binding signal |
| --- | --- |
| B1 | 0.346 R (bound/input frequency ratio) |
| B2 | 0.346 R (bound/input frequency ratio) |
| B3 | 0.929 R (bound/input frequency ratio) |
| B4 | 0.432 R (bound/input frequency ratio) |
| B5 | 5.03 R (bound/input frequency ratio) |
| B6 | 6.93 R (bound/input frequency ratio) |
| B7 | 5.37 R (bound/input frequency ratio) |
| B8 | 8.61 R (bound/input frequency ratio) |
| B9 | 6.07 R (bound/input frequency ratio) |
| B10 | 6.62 R (bound/input frequency ratio) |
| B11 | 5.4 R (bound/input frequency ratio) |
| B12 | 5.47 R (bound/input frequency ratio) |
| B13 | 5.87 R (bound/input frequency ratio) |
